Values joined by “and” are separate entries in the source; they are usually repeats but may differ in a detail not shown here. Equal values may be shown once. Results filed as inconclusive are left out. Active and inactive are the calls of the source.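 The calls were made as follows, unless noted: active = normalized viability below 100% at a tested concentration; inactive = the rest.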

The nature of test [1]: viability loss in pontine glioma line – cell-based, SU-DIPG-XXV, MIPE5.0, CellTiter-Glo, qHTS, dose response (AID 1347065; cut-off not given, nearly all actives have AC50 up to about 26 µM;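 also: cells exposed to compound for 48 hours before ATP readout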). The following applies: CellTiter-Glo ATP luminescence.
A short description of test [2]: growth inhibition of DIPG cells – cell-based, MIPE4.0 library, CellTiter-Glo luminescence, qHTS (AID 1347066; cut-off not given, nearly all actives have AC50 up to about 30 µM;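 also: cells exposed to compound for 48 hours before readout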). To be noted: SU-DIPG-VI viability, CellTiter-Glo ATP luminescence. For orientation: In ATP-based viability assays light output follows the ATP content of the culture.
Test [3] in a line: JHH-DIPG-1 glioma cell viability, MIPE5.0 library, CellTiter-Glo luminescence, qHTS (AID 1347067; cut-off not given, nearly all actives have AC50 up to about 26 µM;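 also: cells exposed to compound for 48 hours before readout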). To be noted: JHH-DIPG-1 glioma viability, CellTiter-Glo ATP luminescence.
A short description of test [4]: growth inhibition of DIPG cells – cell-based, MIPE5.0 library, qHTS (AID 1347068; cut-off not given, nearly all actives have IC50 up to about 30 µM). To be noted: SU-DIPG-XXV viability.
Test [5] in a line: viability loss with induced miR-34 in A549 – imaging, A549 dox-inducible miR-34, nuclei and caspase counts, primary screen (AID 1347080;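 active = compounds whose cell count with miR-34 switched on is under 0.7 times the count with it off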). To be noted: A549 miR-34 inducible, Hoechst nuclei count, 48 h.
Test [6] is described as follows: MELAS cybrid and Rieske KO viability enhancers – cell-based, MELAS cybrids, Rieske KO mouse fibroblasts, CellTiter-Glo, primary screen (AID 1508586;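 active = mean z-score across replicates of 1.96 or higher in either the MELAS or the Rieske mutant cell line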;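 also: z relative to plate mean and SD of compound and empty wells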). The following applies: low glucose.
A short description of test [7]: blockers of cellular phospholipid synthesis – cell-based, LOPAC library, screen 4, primary screen (AID 1347384; call rule not given here). The following applies: animal cells, phospholipid biosynthesis inhibition screen; at 10 µM.
Test [8] in a line: compounds altering HSF1 focus formation in cells – imaging, Selleck Cancer Library (AID 1347162; in the data active = plate-normalised HSF1 focus index below about 0.46). To be noted: human cells, HSF1 nuclear foci imaging, at 10 µM; SSMD: measured here: HSF1 foci SSMD mean; cell count: measured here: cell number; plate-normalised HSF1 focus index: stronger effect = lower value.
Test [9] can be described thus: drug combination growth inhibition, ovarian cancer – cell-based, oncology-focused library, rucaparib conditional, profiling panel (AID 1508598). To be noted: patient-derived ovarian cancer cells, CellTiter-Glo viability, 144 h, stronger effect = lower value.
[10] abbreviates: stronger effect = lower value, cell number ratio, induced over uninduced.
Setting [11] is: measured here: relative caspase fold change +Dox/-Dox.
Where [12] appears, read: measured here: total cells with miR-34 induction, stronger effect = lower value.
Setting [13] is: measured here: total cells without miR-34 induction.
Setting [14] is: MELAS cybrid survival, CellTiter-Glo 48 h, stronger effect = higher value.
Where [15] appears, read: Rieske KO mouse fibroblast survival, CellTiter-Glo 72 h.

As for `O=c1oc2cc(O)ccc2s1`, the call in [1], in [2], in test [3] and in [4] was inactive. Moreover, the fold change in [5] (setting [10]) was 0.941 (inactive); in test [5] (setting [11]), 0.692. Further, the values for the cell count in [5] (setting [12]) and in [5] (setting [13]) were 8830 and 9380, respectively. Besides, the z-score was -0.382 (inactive) in test [6] (setting [14]) and 0.46 in [6] (setting [15]).
Usually AC50 stands for the midpoint of the concentration-response curve, whichever way the signal moves. Regarding `Cn1cnc2c1c(=O)[nH]c(=O)n2C`, the compound was classed as inactive in test [1], in [3], in [4] and in test [7]. Besides, the half-maximal activity concentration (AC50) in test [2] is 20.9 µM (active). Moreover, the fold change in [5] (setting [10]) was 0.912 (inactive) and 0.854 (inactive) and 0.906 (inactive); in [5] (setting [11]), 0.922 and 1.4 and 3.48. For the same compound, the cell count in test [5] (setting [12]) is 9550 and 8390 and 11600; in test [5] (setting [13]), 10500 and 9820 and 12900. Further, the z-score in [6] (setting [14]) is -0.269 (inactive); in test [6] (setting [15]), -0.702.
On to `C[N+]1(C)[C@@H]2CC(OC(=O)[C@H](CO)c3ccccc3)C[C@H]1[C@@H]1O[C@@H]12` (stereo partly specified), for which the result in test [1], in test [2], in [3] and in test [4] was inactive.
Turning to `CCC1(C)CC(=O)NC1=O` (stereo unspecified), the compound was classed as inactive in test [1], in test [2], in test [3], in test [4] and in test [7]. The fold change in test [5] (setting [10]) is 0.975 (inactive) and 0.962 (inactive) and 0.96 (inactive); in test [5] (setting [11]), 1.24 and 1.03 and 2.35. Also, the cell count in test [5] (setting [12]) is 10300 and 8160 and 12600; in test [5] (setting [13]), 10600 and 8470 and 13100. Also, the results for the z-score in [6] (setting [14]) and in [6] (setting [15]) were -0.00472 (inactive) and -0.121, respectively.
A word on the viability: it is a read-out of living cells in per cent, often relative to untreated cells. Turning to `CC(C)(C#N)c1cc(Cn2cncn2)cc(C(C)(C)C#N)c1`, the call in [1], in test [2], in test [3] and in [4] was inactive. In addition, the fold change is 0.875 (inactive) and 0.939 (inactive) and 0.952 (inactive) in test [5] (setting [10]); 1 and 1.14 in test [5] (setting [11]). Moreover, the cell count in [5] (setting [12]) is 8530 and 7350 and 9720; in test [5] (setting [13]), 9750 and 7820 and 10200; in [8], 7640. Moreover, in [8], the SSMD came out at 1.85. Besides, in test [8], the plate-normalised HSF1 focus index is 1.07 (inactive). For the same compound, the z-score in [6] (setting [14]) is -0.386 (inactive) and -0.452 (inactive) and -0.582 (inactive); in test [6] (setting [15]) it was 0.599 and -0.518 and -0.151. For the same compound, the viability in [9] (at 0.000305 µM, OCI-C5x cells, with rucaparib 10 µM, 100% = cells with rucaparib alone) was 109% (inactive); in [9] (at 0.000305 µM, OCI-C5x cells, without rucaparib) it was 102% (inactive); in test [9] (at 0.000305 µM, OCI-P5x cells, with rucaparib 20 µM, 100% = cells with rucaparib alone), 98.5% (active); in test [9] (at 0.000305 µM, OCI-P5x cells, without rucaparib), 90.6% (active); in test [9] (at 0.00122 µM, OCI-C5x cells, with rucaparib 10 µM, 100% = cells with rucaparib alone), 107% (inactive); in test [9] (at 0.00122 µM, OCI-C5x cells, without rucaparib) it was 98.9% (active). Besides, the viability is 102% (inactive) in test [9] (at 0.00122 µM, OCI-P5x cells, with rucaparib 20 µM, 100% = cells with rucaparib alone); 95.3% (active) in test [9] (at 0.00122 µM, OCI-P5x cells, without rucaparib); 115% (inactive) in test [9] (at 0.00488 µM, OCI-C5x cells, with rucaparib 10 µM, 100% = cells with rucaparib alone); 107% (inactive) in test [9] (at 0.00488 µM, OCI-C5x cells, without rucaparib); 104% (inactive) in test [9] (at 0.00488 µM, OCI-P5x cells, with rucaparib 20 µM, 100% = cells with rucaparib alone); 100% (inactive) in [9] (at 0.00488 µM, OCI-P5x cells, without rucaparib). Besides, the viability in test [9] (at 0.0195 µM, OCI-C5x cells, with rucaparib 10 µM, 100% = cells with rucaparib alone) was 113% (inactive); in test [9] (at 0.0195 µM, OCI-C5x cells, without rucaparib) it was 107% (inactive); in [9] (at 0.0195 µM, OCI-P5x cells, with rucaparib 20 µM, 100% = cells with rucaparib alone), 110% (inactive); in test [9] (at 0.0195 µM, OCI-P5x cells, without rucaparib), 104% (inactive); in test [9] (at 0.0781 µM, OCI-C5x cells, with rucaparib 10 µM, 100% = cells with rucaparib alone), 105% (inactive); in test [9] (at 0.0781 µM, OCI-C5x cells, without rucaparib) it was 109% (inactive). Besides, the viability is 108% (inactive) in [9] (at 0.0781 µM, OCI-P5x cells, with rucaparib 20 µM, 100% = cells with rucaparib alone); 109% (inactive) in [9] (at 0.0781 µM, OCI-P5x cells, without rucaparib); 103% (inactive) in test [9] (at 0.313 µM, OCI-C5x cells, with rucaparib 10 µM, 100% = cells with rucaparib alone); 108% (inactive) in [9] (at 0.313 µM, OCI-C5x cells, without rucaparib); 112% (inactive) in test [9] (at 0.313 µM, OCI-P5x cells, with rucaparib 20 µM, 100% = cells with rucaparib alone); 113% (inactive) in [9] (at 0.313 µM, OCI-P5x cells, without rucaparib). Moreover, the viability in [9] (at 1.25 µM, OCI-C5x cells, with rucaparib 10 µM, 100% = cells with rucaparib alone) was 115% (inactive); in test [9] (at 1.25 µM, OCI-C5x cells, without rucaparib), 115% (inactive); in [9] (at 1.25 µM, OCI-P5x cells, with rucaparib 20 µM, 100% = cells with rucaparib alone) it was 111% (inactive); in test [9] (at 1.25 µM, OCI-P5x cells, without rucaparib), 112% (inactive); in [9] (at 5 µM, OCI-C5x cells, with rucaparib 10 µM, 100% = cells with rucaparib alone), 130% (inactive); in test [9] (at 5 µM, OCI-C5x cells, without rucaparib), 115% (inactive). Also, the viability in test [9] (at 5 µM, OCI-P5x cells, with rucaparib 20 µM, 100% = cells with rucaparib alone) was 115% (inactive); in test [9] (at 5 µM, OCI-P5x cells, without rucaparib), 109% (inactive).

The record behind these values is PubChem BioAssay.
